From PubChem
Only some compounds are listed: those with a hit (about 12% of all), similar ones and a draw of the others.
BAZ2B block = BAZ2B (human) inhibition. AlphaScreen BAZ2B-H3K14Ac peptide displacement. Potency, µM (highest dose often 114 µM), inactives show at the highest dose activity change, negative = inhibition, hits mostly inhibitors. Q9UIF8. actives 4.4% (n = 360,000); note: % is set by controls: 0 for no effect and ±100 for the full control effect; nearly all actives have a fitted effect of over 60% in size
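Protein-peptide AlphaScreen: BAZ2B 50 nM, b-H3K14Ac 50 nM, 1x PBS pH 7.4 + 0.01% Tween-20. Preincubation 30 min RT; cpd 30 min RT (top 110 uM); beads 20 min RT, light-protected.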
HP1b chromo inh = blocks HP1-beta chromodomain binding to methylated histone tails; AID 540317; Potency, µM (top dose mostly 114 µM), inactives show at the top dose activity change, negative = inhibition, hits mostly inhibitors; P83916; actives 0.56% (n = 390,000); AlphaScreen HP1-beta / biotin-H3K9me3 peptide binding; note: nearly all actives have a fitted effect of over 70% in size
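HP1-beta protein (50 nM final) preincubated 30 min at room temperature with biotinylated H3(1-18)K9me3 peptide (50 nM) in PBS pH 7.4, 0.01% Tween-20, then compound added for 30 min. AlphaScreen streptavidin donor/nickel chelate acceptor beads (10 ug/mL final), 30 min dark, luminescence read.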
Sfp inh = Sfp phosphopantetheinyl transferase inhibition | Q9F4F7 | Biochemical Sfp PPTase activity, qHTS | Potency, µM, without a hit: largest response in the series, negative = inhibition, actives largely listed as inhibitors | actives 3.5% (n = 310,000);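 note: the enzyme is Sfp with the accession as filed and its product quenches rhodamine fluorescence; 0% = enzyme reaction without inhibitor and -100% = no enzyme wells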
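Buffer: 50 mM Hepes-Na pH 7.6, 10 mM MgCl2, 0.01% Nonidet P-40, 0.01% BSA. Enzyme 15 nM, pre-exposed to compound 15 min; substrates then added and fluorescence change tracked over 30 min.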
JMJD2A Tudor = blocks the human JMJD2A Tudor domain | Potency, µM (doses to about 114 µM), inactives show at the top dose activity change, negative = inhibition, usual class: inhibitors | O75164 | AlphaScreen JMJD2A-Tudor / H3K4me3 peptide binding | actives 4.4% (n = 390,000); note: % is set by controls: 0 for no effect and ±100 for the full control effect; nearly all actives have a fitted effect of over 50% in size
G9a block = blocks human histone lysine methyltransferase G9a | actives 8.8% (n = 350,000) | Potency, µM (highest dose often 102 µM), inactives show top-dose activity, negative = inhibition, usual class: inhibitors | G9a H3K9 monomethylation, AlphaScreen, 2 h | AID 504332; note: % is set by controls: 0 for no effect and ±100 for the full control effect; nearly all actives have a fitted effect of over 75% in size
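G9a (20 nM) was preincubated 15 min with compound, then reacted 2 h at room temperature with 500 nM biotin-H3K9 peptide and 20 µM SAM. Monomethyl-H3K9 detected by AlphaScreen using anti-H3K9me1 antibody.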
TDP1 inh = TDP1 (human) enzyme inhibition | Q9NUW8 | recombinant TDP1, AlphaScreen DNA substrate cleavage | Potency, µM (top dose mostly 130 µM), inactives show top-dose activity change, negative = inhibition, actives largely listed as inhibitors | actives 0.28% (n = 350,000) | AID 485290; note: % is set by controls: 0 for no effect and ±100 for the full control effect; nearly all actives have a fitted effect of over 40% in size
Target sequence (Q9NUW8 whole entry, looked up): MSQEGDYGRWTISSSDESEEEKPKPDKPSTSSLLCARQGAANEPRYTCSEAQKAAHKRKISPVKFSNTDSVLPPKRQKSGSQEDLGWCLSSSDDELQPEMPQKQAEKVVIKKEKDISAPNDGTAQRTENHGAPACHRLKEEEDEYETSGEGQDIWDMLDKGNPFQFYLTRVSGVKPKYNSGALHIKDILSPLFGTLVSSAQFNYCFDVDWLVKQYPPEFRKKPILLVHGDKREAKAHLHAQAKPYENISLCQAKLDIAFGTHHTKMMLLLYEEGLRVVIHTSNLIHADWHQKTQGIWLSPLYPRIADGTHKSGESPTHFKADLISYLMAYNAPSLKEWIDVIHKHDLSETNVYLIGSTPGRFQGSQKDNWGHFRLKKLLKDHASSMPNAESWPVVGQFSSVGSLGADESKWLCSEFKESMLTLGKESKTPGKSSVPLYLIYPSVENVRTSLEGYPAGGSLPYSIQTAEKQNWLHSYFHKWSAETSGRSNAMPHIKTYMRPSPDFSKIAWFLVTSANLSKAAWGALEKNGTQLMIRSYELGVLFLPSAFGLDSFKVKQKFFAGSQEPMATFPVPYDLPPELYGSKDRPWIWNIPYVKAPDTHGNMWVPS
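AlphaScreen read-out: signal falls as enzyme removes the 3' tyrosine-FITC from a 5'-biotinylated DNA oligo (15 nM, 5 min, RT). Enzyme was E. coli-made recombinant Tdp1 at 1 nM, exposed to compound for 15 min beforehand; beads 10 ug/ml, 10 min.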
* = called active by the depositor; ? = inconclusive; · = not tested or not shown; [ ] = dose if it differs, or a comment. Calls come from the whole dose curve; as a rule, active = well fitted curve in the direction sought with a large enough effect; inconclusive = small, poorly fitted or top-dose-only effect, or another doubt; inactive = no such curve, though single readings can be large; an effect the other way counts as inactive or inconclusive. Potency is the fitted concentration of half-maximal effect.

SMILES	BAZ2B block	HP1b chromo inh	Sfp inh	JMJD2A Tudor	G9a block	TDP1 inh
O=c1cc(O)cc(/C=C/c2ccc(O)c(O)c2)o1	·	·	·	·	4µM*	·
CCOC(=O)c1c(C)[nH]c(C(=O)OCC(=O)Nc2sccc2C(N)=O)c1C	1%	17%	·	-6%	?	·
C=CCn1c(SCC(=O)NCCCC)nc2scc(-c3ccco3)c2c1=O	?	?	20µM*	56µM*	-22%[59 µM]	0%
CSc1ncccc1C(=O)OC(C)C(=O)Nc1cccc(S(=O)(=O)N2CCOCC2)c1 (stereo not given)	·	22%	·	-5%	·	1%
O=C(Nc1ccc(S(=O)(=O)Nc2nccs2)cc1)c1nn(-c2ccc(F)cc2)ccc1=O	25µM*	-15%	5%	56µM*	?	·
Cc1ccc2cc(CN(CCCN3CCOCC3)C(=O)NC3CCCCC3)c(=O)[nH]c2c1C	8%	14%	20%	-15%	1%[59 µM]	-2%
O=C(NCCc1ccc2c(c1)OCCO2)c1cc(S(=O)(=O)N2CCCC2)ccc1Cl	-15%	25%	·	-15%	40µM*	4%
CCSc1nc2c(c(=O)[nH]c(=O)n2C)n1C/C=C(/C)Cl	-5%	15%	-18%	-2%	?	4%
COc1ccccc1N1CCN(C(=O)CCc2c(C)nn(-c3ccc(N4CCCC4)nn3)c2C)CC1	-1%	81%	·	-12%	8%[59 µM]	6%
COc1ccc2[nH]c(C)c(C(=O)CN3CCc4cc(OC)c(OC)cc4C3)c2c1	4%	12%	16%	-30%	50µM*	1%
CN(C)c1ccc(CNC(=O)c2ccc(Cn3c(SCc4ccccc4)nc4cccnc43)cc2)cc1	?	-7%	·	?	10µM*	9%
Cc1cc2cc(CNC(=O)c3ccc(Br)o3)ccc2n1C	35µM*	-24%	28µM*	56µM*	-110%[59 µM]	·
O=C(NC(=S)Nc1ccccc1)c1csnn1	15%	19%	50µM*	-17%	15%[59 µM]	5%
O=C(Cc1ccccn1)Nc1ccccc1	?	52%	14%	-27%	40µM*	2%
COc1ccc(-c2cn3nc(N4CCCC(C(=O)Nc5cc(C)ccc5C)C4)sc3n2)cc1 (stereo not given)	-4%	5%	·	?	?	-1%
CCOC(=O)NC(NC(=S)Nc1ccccc1OC)C(Cl)(Cl)Cl (stereo not given)	-21%	-6%	4%	-18%[57.1 µM]	?	-2%
COc1ccc(CCC(=O)N2CCN(c3ccc(OC)cc3)CC2)cc1	?	-5%	9%	-35%	?	5%
O=C1Cc2ccccc2C(=O)N1Cc1ccccc1	-33%	33%	17%	-6%[11.4 µM]	50µM*	5%
CN(C)CCN(C(=O)c1ccc2c(c1)CCCC2)c1nc2cc3c(cc2s1)OCCO3	-1%	?	0%	45µM*	·	2%
COc1cccc(OC)c1-c1nn2c(-c3cc(-c4ccccc4)n[nH]3)nnc2s1	8.9µM*	-34%	?	45µM*	3.5µM*	-8%
COc1ccc(CCNC(=O)CC(c2ccccc2)c2cc(C)ccc2O)cc1OC (stereo not given)	-9%	3%	1%	-32%	1%[2.33 µM]	·
Cc1sc(N/N=C/c2cccs2)nc1-c1ccccc1	-27%	?	-10%	25µM*	45µM*	3%
CCOc1ccc2nc(NS(C)(=O)=O)sc2c1	-17%	46%	-26%	-19%	7.1µM*	1%
Cc1cccc(NC(=O)C2C3C=CC(C4CC34)C2C(=O)O)c1 (stereo not given)	10%	24%	50µM*	-7%	?	-3%
O=C(NCc1nnc(SCC(=O)N2CCCC2)o1)c1ccccc1	-17%	26%	12%	-12%	55%	4%
SMILES	BAZ2B block	HP1b chromo inh	Sfp inh	JMJD2A Tudor	G9a block	TDP1 inh
C=CCNc1nc(-c2cccs2)c(CC(=O)O)s1	?	-8%	-8%	4%	-5%[12.7 µM]	·
O=C(CN1CCN(C(=O)c2ccco2)CC1)Nc1ccc(Cl)c(S(=O)(=O)N2CCOCC2)c1	·	24%	-1%	-5%	56µM*	2%
NC1=CC(=O)c2cccc3cccc1c23	?	·	3.5µM*	·	?	-1%
O=c1[nH]cnc2scc(C3COc4ccccc4O3)c12 (stereo not given)	-7%	33%	-2%	-2%	6%[59 µM]	-2%
Oc1c(C(Nc2ccccn2)c2cccnc2)cc(Cl)c2cccnc12 (stereo not given)	11µM*	0%	-8%	40µM*	28µM*	11%
Cc1ncc(CO)c(/C=N/Nc2cccc(Cl)n2)c1O	7%	37%	?	-35%	14%	·
Cc1ccc(C(=O)Nc2ccc(C(=O)O)cc2)cc1S(=O)(=O)N1CCC(C)CC1	-1%	48%	·	1%	3%[59 µM]	0%[12.3 µM]
COCCSc1ccccc1C(=O)Nc1ccc2c(c1)OCO2	-13%	42%	?	3%	·	3%
O=C(Nc1ccnn1C1CCN(C2CCCCC2)CC1)c1cccc(F)c1	10%	37%	10%	25µM*	·	·
CC1=CC(c2ccccc2)n2nc(N3C(=O)c4ccccc4C3=O)nc2N1 (stereo not given)	-37%	30%	-8%	-30%	-2%[12.7 µM]	5%
S=c1[nH]nc(CNc2ccc(Cl)cc2)n1Cc1ccccc1	-34%	20%	7%	-2%	?	7%
Cc1ccc(N(CC(=O)Nc2ccccc2-c2ccccc2)S(=O)(=O)c2ccccc2)c(C)c1	-27%	8%	14%	-14%	8.9µM*	3%
COc1ccc(NC(=S)Nc2cccc([N+](=O)[O-])c2)cc1	?	-14%	-29%	-21%	·	3%
CCOc1ccc(Cl)cc1/C=N/NC(=O)c1ccccc1	18%	14%	-12%	-2%	20%[59 µM]	3%
c1ccc2c(-c3nnc(SCc4cn5ccccc5n4)o3)c[nH]c2c1	-11%	21%	-22%	-20%	8.9µM*	6%
CCOC(=O)C(C(C)C)C(N)Cc1ccc(F)cc1 (stereo not given)	50µM*	4%	6%	?	-38%	-2%
Cc1cc(C)n(CC(O)CN2c3ccccc3Sc3ccccc32)n1 (stereo not given)	50µM*	-37%	2%	32µM*	?	6%
CCc1nnc(NC(=O)CSc2nc(-c3ccc(F)cc3)cc(-c3ccccc3)c2C#N)s1	-3%	25%	32µM*	-13%	3.2µM*	0%
O=S(=O)(NCc1cn2ccccc2n1)c1cccs1	-1%	26%	-9%	6%	·	·
